The values below come from the supplement of paper PMC10849652.

About 7,900 targets were measured; listed, in parts, are those with a hit and a random draw of the rest. About 0.6% of all pairs of compound and target were hits. A number with no mark means an inactive call.

Sequence of UniProt O43432 (O43432 whole entry, looked up): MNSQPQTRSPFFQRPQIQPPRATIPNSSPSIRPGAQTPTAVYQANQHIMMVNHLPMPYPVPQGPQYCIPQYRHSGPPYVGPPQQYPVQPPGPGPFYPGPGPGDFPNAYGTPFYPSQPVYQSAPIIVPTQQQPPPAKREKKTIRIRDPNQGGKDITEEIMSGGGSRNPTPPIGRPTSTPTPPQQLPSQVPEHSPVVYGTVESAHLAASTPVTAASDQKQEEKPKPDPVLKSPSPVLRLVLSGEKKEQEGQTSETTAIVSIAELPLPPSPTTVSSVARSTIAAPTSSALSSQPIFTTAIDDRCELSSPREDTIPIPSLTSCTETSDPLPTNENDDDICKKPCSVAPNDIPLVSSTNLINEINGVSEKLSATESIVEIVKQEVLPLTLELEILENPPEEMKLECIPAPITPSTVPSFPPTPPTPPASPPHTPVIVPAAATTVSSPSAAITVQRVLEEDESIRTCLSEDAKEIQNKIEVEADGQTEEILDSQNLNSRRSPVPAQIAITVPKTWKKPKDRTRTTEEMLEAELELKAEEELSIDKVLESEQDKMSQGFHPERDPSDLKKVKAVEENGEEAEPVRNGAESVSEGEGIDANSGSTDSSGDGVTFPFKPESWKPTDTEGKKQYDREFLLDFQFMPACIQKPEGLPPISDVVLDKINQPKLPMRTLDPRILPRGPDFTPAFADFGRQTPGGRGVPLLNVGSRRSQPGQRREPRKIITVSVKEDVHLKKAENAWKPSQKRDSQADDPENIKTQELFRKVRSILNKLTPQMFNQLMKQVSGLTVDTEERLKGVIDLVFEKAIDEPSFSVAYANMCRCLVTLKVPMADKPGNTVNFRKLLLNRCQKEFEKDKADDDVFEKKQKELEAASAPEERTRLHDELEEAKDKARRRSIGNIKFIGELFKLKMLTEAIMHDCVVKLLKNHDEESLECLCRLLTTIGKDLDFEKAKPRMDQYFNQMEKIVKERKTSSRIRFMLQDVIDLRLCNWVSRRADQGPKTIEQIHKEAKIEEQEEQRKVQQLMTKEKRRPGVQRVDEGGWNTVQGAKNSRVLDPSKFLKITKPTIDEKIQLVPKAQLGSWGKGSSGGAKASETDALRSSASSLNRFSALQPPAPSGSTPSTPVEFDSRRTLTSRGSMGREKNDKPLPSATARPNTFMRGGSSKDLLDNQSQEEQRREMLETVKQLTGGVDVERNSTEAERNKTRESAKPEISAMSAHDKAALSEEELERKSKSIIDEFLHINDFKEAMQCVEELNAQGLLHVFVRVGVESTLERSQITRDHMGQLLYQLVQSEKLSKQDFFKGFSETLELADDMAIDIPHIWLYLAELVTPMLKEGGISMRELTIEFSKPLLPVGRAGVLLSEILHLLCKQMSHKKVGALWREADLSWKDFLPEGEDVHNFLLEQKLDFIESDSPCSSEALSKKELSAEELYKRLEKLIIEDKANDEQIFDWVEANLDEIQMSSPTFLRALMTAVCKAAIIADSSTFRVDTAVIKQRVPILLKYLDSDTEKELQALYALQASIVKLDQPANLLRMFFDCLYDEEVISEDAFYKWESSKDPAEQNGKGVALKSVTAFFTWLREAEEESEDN
Sequence of UniProt Q9Y6B2 (Q9Y6B2 whole entry, looked up): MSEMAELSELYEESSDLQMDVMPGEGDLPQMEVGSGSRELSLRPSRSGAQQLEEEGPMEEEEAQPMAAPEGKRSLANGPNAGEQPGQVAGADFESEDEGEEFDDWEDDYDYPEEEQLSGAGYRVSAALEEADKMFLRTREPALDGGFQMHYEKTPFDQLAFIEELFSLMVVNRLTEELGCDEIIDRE
Sequence of UniProt Q96GQ7 (Q96GQ7 whole entry, looked up): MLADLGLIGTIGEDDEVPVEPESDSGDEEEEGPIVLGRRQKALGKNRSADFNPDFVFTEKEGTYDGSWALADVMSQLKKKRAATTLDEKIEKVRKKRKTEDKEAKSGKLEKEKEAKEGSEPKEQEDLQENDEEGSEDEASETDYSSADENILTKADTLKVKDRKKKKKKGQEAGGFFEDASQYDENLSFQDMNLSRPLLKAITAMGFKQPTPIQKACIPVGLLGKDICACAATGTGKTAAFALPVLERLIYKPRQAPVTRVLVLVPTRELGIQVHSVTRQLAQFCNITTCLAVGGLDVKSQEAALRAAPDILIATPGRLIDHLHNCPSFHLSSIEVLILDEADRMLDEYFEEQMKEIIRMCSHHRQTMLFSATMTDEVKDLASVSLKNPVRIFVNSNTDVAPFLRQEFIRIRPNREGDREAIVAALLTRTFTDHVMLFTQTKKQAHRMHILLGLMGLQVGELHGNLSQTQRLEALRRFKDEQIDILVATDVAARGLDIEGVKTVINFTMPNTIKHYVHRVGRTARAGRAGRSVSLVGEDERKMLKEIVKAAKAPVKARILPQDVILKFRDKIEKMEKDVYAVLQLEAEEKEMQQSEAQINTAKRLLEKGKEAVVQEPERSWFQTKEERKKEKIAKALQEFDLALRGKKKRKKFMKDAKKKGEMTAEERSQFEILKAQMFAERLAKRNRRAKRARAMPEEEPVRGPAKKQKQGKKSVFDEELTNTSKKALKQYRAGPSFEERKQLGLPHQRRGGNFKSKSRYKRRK
Sequence of UniProt P32519 (P32519 whole entry, looked up): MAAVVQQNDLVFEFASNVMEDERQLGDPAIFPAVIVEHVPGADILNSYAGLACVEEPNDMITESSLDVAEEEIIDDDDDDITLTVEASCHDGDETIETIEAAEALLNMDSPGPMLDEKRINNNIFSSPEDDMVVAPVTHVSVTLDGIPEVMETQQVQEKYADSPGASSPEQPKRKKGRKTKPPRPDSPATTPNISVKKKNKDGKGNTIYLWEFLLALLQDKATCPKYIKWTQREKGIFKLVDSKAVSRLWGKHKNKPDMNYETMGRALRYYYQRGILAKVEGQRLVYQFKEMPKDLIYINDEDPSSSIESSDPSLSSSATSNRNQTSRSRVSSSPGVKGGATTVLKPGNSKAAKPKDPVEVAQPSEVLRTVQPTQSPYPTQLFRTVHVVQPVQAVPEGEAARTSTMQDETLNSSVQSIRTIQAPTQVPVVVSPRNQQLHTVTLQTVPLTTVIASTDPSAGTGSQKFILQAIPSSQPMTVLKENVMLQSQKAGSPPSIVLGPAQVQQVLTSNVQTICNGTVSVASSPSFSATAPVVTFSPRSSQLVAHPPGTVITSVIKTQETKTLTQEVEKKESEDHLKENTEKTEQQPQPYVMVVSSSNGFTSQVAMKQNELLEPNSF
Sequence of UniProt Q92556 (Q92556 whole entry, looked up): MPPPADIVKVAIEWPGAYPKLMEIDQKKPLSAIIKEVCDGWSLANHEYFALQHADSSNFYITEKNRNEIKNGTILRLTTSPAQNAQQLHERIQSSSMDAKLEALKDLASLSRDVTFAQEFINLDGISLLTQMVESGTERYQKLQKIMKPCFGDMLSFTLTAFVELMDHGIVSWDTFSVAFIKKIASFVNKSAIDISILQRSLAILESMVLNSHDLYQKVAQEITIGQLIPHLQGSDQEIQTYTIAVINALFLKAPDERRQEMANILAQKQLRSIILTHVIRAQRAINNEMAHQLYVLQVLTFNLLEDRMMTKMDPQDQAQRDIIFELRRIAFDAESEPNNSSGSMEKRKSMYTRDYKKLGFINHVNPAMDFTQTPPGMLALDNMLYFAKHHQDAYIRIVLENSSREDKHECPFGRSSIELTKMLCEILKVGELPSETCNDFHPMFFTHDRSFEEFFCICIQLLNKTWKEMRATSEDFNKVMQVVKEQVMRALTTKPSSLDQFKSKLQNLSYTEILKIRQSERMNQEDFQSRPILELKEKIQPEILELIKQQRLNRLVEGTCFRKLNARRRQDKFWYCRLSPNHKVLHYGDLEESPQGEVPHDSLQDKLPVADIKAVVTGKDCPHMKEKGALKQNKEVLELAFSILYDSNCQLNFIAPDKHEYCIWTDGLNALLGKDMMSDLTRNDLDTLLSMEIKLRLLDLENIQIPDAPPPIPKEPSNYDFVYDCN
Sequence of UniProt Q86YN1 (Q86YN1 whole entry, looked up): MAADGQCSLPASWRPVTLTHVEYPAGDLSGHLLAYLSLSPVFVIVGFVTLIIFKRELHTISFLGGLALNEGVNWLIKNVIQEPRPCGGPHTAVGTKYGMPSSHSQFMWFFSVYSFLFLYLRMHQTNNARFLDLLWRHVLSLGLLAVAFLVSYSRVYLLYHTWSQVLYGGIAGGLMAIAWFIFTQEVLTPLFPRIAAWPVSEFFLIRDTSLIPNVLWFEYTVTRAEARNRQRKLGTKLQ
Sequence of UniProt Q8WV16 (Q8WV16 whole entry, looked up): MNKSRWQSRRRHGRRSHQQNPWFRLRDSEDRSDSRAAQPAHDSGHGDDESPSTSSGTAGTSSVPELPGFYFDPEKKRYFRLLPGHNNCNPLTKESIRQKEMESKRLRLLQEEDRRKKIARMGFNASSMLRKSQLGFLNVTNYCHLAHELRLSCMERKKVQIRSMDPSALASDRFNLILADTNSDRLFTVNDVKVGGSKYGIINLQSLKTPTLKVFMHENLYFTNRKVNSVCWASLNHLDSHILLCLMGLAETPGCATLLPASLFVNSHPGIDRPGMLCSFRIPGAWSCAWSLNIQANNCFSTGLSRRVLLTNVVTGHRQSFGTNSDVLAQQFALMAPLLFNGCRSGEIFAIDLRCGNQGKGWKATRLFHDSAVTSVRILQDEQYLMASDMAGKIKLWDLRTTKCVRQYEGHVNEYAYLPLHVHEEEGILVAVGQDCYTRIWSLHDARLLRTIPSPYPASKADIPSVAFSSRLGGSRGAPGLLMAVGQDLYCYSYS
Sequence of UniProt Q9H410 (Q9H410 whole entry, looked up): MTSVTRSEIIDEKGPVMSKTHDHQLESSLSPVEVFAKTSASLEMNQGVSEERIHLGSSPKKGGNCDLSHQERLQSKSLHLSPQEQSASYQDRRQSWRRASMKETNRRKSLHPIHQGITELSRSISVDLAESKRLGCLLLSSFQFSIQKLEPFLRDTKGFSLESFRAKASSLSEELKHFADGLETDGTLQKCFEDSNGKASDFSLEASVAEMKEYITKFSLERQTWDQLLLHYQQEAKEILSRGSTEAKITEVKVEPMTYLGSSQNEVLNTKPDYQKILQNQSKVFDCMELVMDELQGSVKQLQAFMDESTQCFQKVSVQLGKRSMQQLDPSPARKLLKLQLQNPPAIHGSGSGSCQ

Compound in the first test: Cc1ccc(NC(=O)c2ccc(CN3CC[C@H](N(C)C)C3)c(C(F)(F)F)c2)cc1Nc1nccc(-c2cncnc2)n1 [bafetinib]
The test is described as follows: log2 fold change, soluble protein after heating vs DMSO (PISA); higher = thermal stabilisation; K562 cells, 10 uM, 30 min; active = over 0.2 and 3.5 SD of the protein, either way, in both replicates (recomputed). The procedure, abridged: (§1)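 Aliquots of K562 cells (2×10^6 cells/mL) treated with 10 μM compound for 30 min were heated for 3 min over 48°C-58°C. After pooling and extraction in PBS with 0.5% NP-40 at 4°C, soluble protein from a 21,000xg, 90 min spin was quantified by TMTpro 16plex LC-MS/MS with channel sums equalised. Thermal stability is expressed against control samples, from duplicates, as a log2 fold change.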
Regarding DNAJC24 (UniProt Q6P3W2), the log2 fold change was -0.079.

Consider DENND1A isoform 6 (UniProt Q8TEH3), for which the log2 fold change was -0.086.

For ENTPD7 (UniProt Q9NQZ7), the log2 fold change was -0.165.

As for EZH2 isoform 2 (UniProt Q15910), the log2 fold change is 0.146.

Consider EIF4G3 isoform 3 (UniProt O43432), for which the log2 fold change is -0.01.

In the case of DDX11 (UniProt Q96FC9), the log2 fold change is -0.012.

As to DYNC1I2 isoform 2 (UniProt Q13409), the log2 fold change is -0.038.

On to DNAL1 (UniProt Q4LDG9), for which the log2 fold change is 0.035.

EIF3J isoform 2 (UniProt O75822): the log2 fold change is -0.033.

For FAM193B (UniProt Q96PV7), the log2 fold change is 0.19.

For DNAJB1 (UniProt M0R128), the log2 fold change is -0.252.

For the target ELMO1 (UniProt Q92556), the log2 fold change was 0.033.

Regarding CTNNBL1 (UniProt Q8WYA6), the log2 fold change was -0.12.

For DSN1 (UniProt Q9H410), the log2 fold change was 0.063.

For the target DOP1A (UniProt Q5JWR5), the log2 fold change was -0.091.

Turning to DOLPP1 (UniProt Q86YN1), the log2 fold change is -0.089.

Compound in another test: Cc1cccc(CC(=O)N2CCc3c2ccc(-c2cn(C)c4ncnc(N)c24)c3F)n1
Described as above. The procedure, abridged: as §1
Take CWF19L2 (UniProt Q2TBE0): the log2 fold change is -0.285.

CTSS (UniProt P25774): the log2 fold change was -0.063.

EEF2K (UniProt O00418): the log2 fold change was 0.007.

In the case of EIF4G1 (UniProt Q04637), the log2 fold change is 0.017.

With DCAF4 (UniProt Q8WV16), the log2 fold change was -0.423 (active).

For the target DCAF12 (UniProt Q5T6F0), the log2 fold change was 0.124.

In the case of EID1 (UniProt Q9Y6B2), the log2 fold change was -0.438.

As to FAM117B (UniProt Q6P1L5), the log2 fold change is 0.01.

Turning to DDX27 (UniProt Q96GQ7), the log2 fold change was -0.093.

As for EHBP1 (UniProt Q8NDI1), the log2 fold change is -0.154.

With DHRS13 (UniProt Q6UX07), the log2 fold change is -0.208.

Regarding ERF (UniProt P50548), the log2 fold change is 0.194.

Take ELAC1 (UniProt Q9H777): the log2 fold change was 0.124.

Compound in the next test: Cc1cn(-c2cc(NC(=O)c3ccc(C)c(Nc4nccc(-c5cccnc5)n4)c3)cc(C(F)(F)F)c2)cn1 [nilotinib]
The description is as above. The procedure, abridged:
as §1
In the case of FAM135A (UniProt Q9P2D6), the log2 fold change is 0.054.

For DNAJC24 (UniProt Q6P3W2), the log2 fold change is 0.019.

For ENTPD7 (UniProt Q9NQZ7), the log2 fold change was -0.104.

With ELF1 (UniProt P32519), the log2 fold change is 0.096.

With EIF4G3 isoform 3 (UniProt O43432), the log2 fold change is -0.043.

DDX11 (UniProt Q96FC9): the log2 fold change was 0.098.

Regarding DCAF4 (UniProt Q8WV16), the log2 fold change was -0.204.

As to EIF3J isoform 2 (UniProt O75822), the log2 fold change was -0.101.

As for EID1 (UniProt Q9Y6B2), the log2 fold change was -0.022.

Turning to DDX27 (UniProt Q96GQ7), the log2 fold change is -0.193.

On to ELMO1 (UniProt Q92556), for which the log2 fold change was -0.038.

For the target DSN1 (UniProt Q9H410), the log2 fold change is 0.082.

Turning to DDX46, A0A0C4DG89, the log2 fold change was 0.151.

With DOLPP1 (UniProt Q86YN1), the log2 fold change is 0.035.

With DHRS13 (UniProt Q6UX07), the log2 fold change is 0.197.

Take ELAC1 (UniProt Q9H777): the log2 fold change was 0.145.

Compound in the next test: Cc1nc(Nc2n[nH]c3c2CN(C(=O)N[C@H](CN(C)C)c2ccccc2)C3(C)C)c2sccc2n1
The test is described as above. The procedure, abridged:
as §1
As for FAM135A (UniProt Q9P2D6), the log2 fold change is -0.138.

Take DNAJC24 (UniProt Q6P3W2): the log2 fold change is -0.054.

For the target ENTPD7 (UniProt Q9NQZ7), the log2 fold change is -0.17.

For the target ELF1 (UniProt P32519), the log2 fold change is -0.028.

EIF4G3 isoform 3 (UniProt O43432): the log2 fold change is -0.12.

In the case of DDX11 (UniProt Q96FC9), the log2 fold change was 0.033.

Regarding DCAF4 (UniProt Q8WV16), the log2 fold change is -0.007.

Regarding EIF3J isoform 2 (UniProt O75822), the log2 fold change was -0.016.

Turning to EID1 (UniProt Q9Y6B2), the log2 fold change was -0.084.

Turning to DDX27 (UniProt Q96GQ7), the log2 fold change was -0.051.

ELMO1 (UniProt Q92556): the log2 fold change was 0.026.

Turning to DSN1 (UniProt Q9H410), the log2 fold change is -0.217.

As to DDX46, A0A0C4DG89, the log2 fold change was -0.322.

For DOLPP1 (UniProt Q86YN1), the log2 fold change was -0.062.

DHRS13 (UniProt Q6UX07): the log2 fold change is -0.153.

Turning to ELAC1 (UniProt Q9H777), the log2 fold change is -0.111.

Compound in another test: Cc1nc(Nc2ncc(C(=O)Nc3c(C)cccc3Cl)s2)cc(N2CCN(CCO)CC2)n1 [dasatinib]
Described as above. The procedure, abridged:
as §1
Consider CWF19L2 (UniProt Q2TBE0), for which the log2 fold change is 0.118.

Consider DNAJC24 (UniProt Q6P3W2), for which the log2 fold change was 0.053.

Take ENTPD7 (UniProt Q9NQZ7): the log2 fold change was -0.235.

As to ELF1 (UniProt P32519), the log2 fold change was -0.134.

Consider F2RL3 (UniProt Q96RI0), for which the log2 fold change is -0.03.

In the case of EZH2 isoform 2 (UniProt Q15910), the log2 fold change was -0.113.

Take EIF4G3 isoform 3 (UniProt O43432): the log2 fold change is -0.006.

Regarding DDX11 (UniProt Q96FC9), the log2 fold change was 0.061.

Take ELOVL7 (UniProt A1L3X0): the log2 fold change is -0.088.

Take CTSS (UniProt P25774): the log2 fold change is 0.052.

Consider EIF4G1 (UniProt Q04637), for which the log2 fold change is -0.191.

Regarding DCAF4 (UniProt Q8WV16), the log2 fold change was 0.11.

In the case of ENTR1 (UniProt Q96C92), the log2 fold change is 0.003.

For DNAL1 (UniProt Q4LDG9), the log2 fold change is 0.017.

As for EIF3J isoform 2 (UniProt O75822), the log2 fold change is 0.017.

As to FAM193B (UniProt Q96PV7), the log2 fold change was -0.01.

As for FAM117B (UniProt Q6P1L5), the log2 fold change was 0.207.

On to DDX27 (UniProt Q96GQ7), for which the log2 fold change was 0.21.

For the target DCP2 (UniProt Q8IU60), the log2 fold change was 0.02.

Take ELMO1 (UniProt Q92556): the log2 fold change was 0.03.

Turning to DSN1 (UniProt Q9H410), the log2 fold change was -0.242.

In the case of DHRS13 (UniProt Q6UX07), the log2 fold change is 0.005.

Take DLK1 (UniProt P80370): the log2 fold change was -0.012.

As to ELAC1 (UniProt Q9H777), the log2 fold change is -0.073.
